Screening results from PubChem.
DT40 TDP1 no CPT: qHTS for Inhibitors of human tyrosyl-DNA phosphodiesterase 1 (TDP1): qHTS in cells in absence of CPT; DT40 Tdp1-/- hTDP1 cells, no CPT, ATP luminescence, 48 h; Potency, µM (top dose mostly 46.2 µM), hits mostly inhibitors; actives 15% (n = 420,000); AID 686978, 2013; also: nearly all actives have a fitted effect of over 55% in size
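Seeded 400 DT40-hTDP1 cells/well (vehicle DMSO, no 20 nM CPT); pinned compounds; ≥48 hr at 37 °C; CellTiter-Glo luminescence as viability measure.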
DT40 TDP1 CPT: DT40-hTDP1 cell growth loss with CPT | chicken DT40 Tdp1-/-;hTDP1 cells + 20 nM CPT, ATP luminescence, 48 h | Potency, µM (series often up to 46.2 µM), usual class: inhibitors | actives 12% (n = 420,000) | AID 686979; also: nearly all actives have a fitted effect of over 55% in size
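Chicken DT40 Tdp1-/- cells complemented with human TDP1, 400 cells/well, exposed to compounds plus 20 nM camptothecin for at least 48 h at 37 C; viability read as ATP content by CellTiter-Glo luminescence.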
ATXN2 expr inh: inhibitors of ATXN2 expression. HEK-293 ATXN2-luciferase reporter, luminescence, 24 h. Potency, µM (series often up to 57 µM), actives largely listed as inhibitors. actives 0.72% (n = 360,000). AID 1745845; also: nearly all actives have a fitted effect of over 55% in size
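qHTS (up to 57 uM final) was run with 24 h compound exposure of reporter cells at 37 °C. Each well was multiplexed: SteadyGlo luminescence measured ATXN2-luciferase expression after a fluorogenic Gly-Phe-AFC viability readout (25 uM final).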
HepG2 tox: counter-screen for TGF-b inhibitors: cytotoxicity in HepG2 cells. HepG2 CAGA-GFP viability, ATP luminescence, 18 h. Potency, µM (top dose mostly 46.1 µM), most hits filed as cytotoxic. actives 0.76% (n = 410,000)
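CellTiter-Glo luminescence gave cytotoxicity after 18 hours at 37 degrees C. The cells were HepG2 CAGA-GFP in 1% FBS DMEM, stimulated with 500 pg/mL TGF-beta after compound addition. %Activity was normalised to no-cell wells (complete cell-killing) and DMSO (no toxicity), and curves were fitted and classified.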
ATXN viability: cell viability loss in ATXN counter-screen; actives 0.49% (n = 400,000); S2 cells (HEK-293 line with an ATXN2-luciferase reporter) viability, CellTiter-Fluor protease fluorescence, 24 h; Potency, µM (top dose mostly 56.7 µM), hits mostly cytotoxic; also: nearly all actives have a fitted effect of over 40% in size
TGFb SMAD3 inh: blocks TGF-b signaling. HepG2 CAGA-GFP TGF-b/SMAD3 reporter, GFP fluorescence, 18 h; TGF-beta stimulated, 500 pg/mL final. Potency, µM (titrated, usually from 46.1 µM), actives largely listed as inhibitors. actives 1.2% (n = 410,000). AID 588855; also: nearly all actives have a fitted effect of over 65% in size
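TGF-beta reporter screen: HEPG2 CAGA-GFP, 1% FBS, 500 pg/mL TGF-beta final, 18 h; per-cell GFP summed per well; curves fitted and categorized by class.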
A number is an active result; n = inactive; u = inconclusive; x = no result shown; ! = a repeat was not active; [ ] = remark or other dose. An excerpt weighted towards active compounds, which were near 17% of everything screened. Calls follow the shape of the dose curve; as a rule, active = well fitted curve in the direction sought with a large enough effect; inconclusive = small, poorly fitted or top-dose-only effect, or another doubt; inactive = no such curve, though single readings can be large; an effect the other way counts as inactive or inconclusive.

SMILES | DT40 TDP1 no CPT | DT40 TDP1 CPT | ATXN2 expr inh | HepG2 tox | ATXN viability | TGFb SMAD3 inh
C/C(=N\NC(=O)c1c(Br)c(C)nn1C)c1ccc(NC(=O)C(C)Oc2ccc(Cl)cc2C)cc1 (stereo unspecified) | u | u | u | n | n | n
CC(C)c1ccc(OCC(=O)NNC(=S)NC(=O)C2CC2)cc1 | 15µM | u | n | n | n | n
C=CCc1cc(C=O)cc(OCC)c1OCc1ccc(Cl)cc1 | u | u | n | n | n | u
Cc1ccc(-c2[nH]c3cc(C(=O)NCCCn4ccnc4)ccc3c(=O)c2O)cc1 | n | n | n | n | n | n
O=C(NCC1CCCN(C(=O)NCc2ccccc2)C1)c1ccc2c(c1)OCO2 (stereo unspecified) | n | n | x | n | n | n
O[C@@](CCN1CCCCC1)(c1ccccc1)[C@@H]1C[C@H]2C=C[C@@H]1C2 | x | x | x | x | n | x
COc1cccc(-c2nccc(NCCc3c[nH]c4ccc(OC)cc34)n2)c1 | u | 13µM | x | x | x | x
COc1ccccc1NC(=O)Cc1csc(NC(=S)Nc2ccccc2)n1 | 6.5µM | 4.6µM | n | n | u | 14µM
CN(C)CCC=C1c2ccccc2C=Cc2ccccc21 | 15µM | u | u | n | u | n
O=c1[nH]c(-c2ccccn2)nc2ccccc12 | 16µM | 29µM | u | n | u | u
O=C(NCCc1ccc(Cl)cc1)C1CCN(C(=O)c2ccc(F)cc2)CC1 | 18µM | u | n | n | n | n
O=C(CN(C(=O)CCC(=O)Nc1nccs1)c1cccc(F)c1)NCCc1ccccc1 | n | n | n | n | n | n
COC(=O)c1ccc(C(=O)Nc2cc(Cl)ccc2Cl)cc1NC(=O)c1ccc(N(C)C)cc1 | u | 25.9µM | u | n | n | n
CC(C)NC(=O)C1(C)CSCC(=O)N1CCCN1CCOCC1 (stereo unspecified) | n | n | x | x | x | x
CCOc1ncccc1C(=O)NC(C)CCc1ccccc1 (stereo unspecified) | u | n | n | n | x | n
CN(C)CCNCCCNc1c2ccccc2nc2cccc([N+](=O)[O-])c12 | 0.103µM | 0.0517µM | u | n | u | n
C=C(C)COc1ccc(-c2[nH]ncc2-c2ccccc2)c(O)c1 | 21µM | 16µM | n | n | n | 11µM
COc1cccc(-c2cc(C(=O)Nc3nc4ccccc4s3)c3ccccc3n2)c1 | 25.9µM | 16.4µM | n | n | n | n
Fc1cccc(F)c1/C=C/c1ccc2ccccc2n1 | u | u | n | n | n | u
CC(=O)Nc1cc(-c2cccc(NS(C)(=O)=O)c2)cn2c(-c3cccc(C(F)(F)F)c3)cnc12 | 18µM | 18µM | u | n | x | u
O=C(Nc1ccc([N+](=O)[O-])cc1)N1CCCCCC1 | n | n | n | n | n | n
CCCNC(=O)c1ccc(N2CCC3(CC2)CC(c2ccccc2)=NO3)c(NC(=O)c2cccc(C)c2)c1 | u | 8.2µM | u | n | n | n
CCCCc1ccc(NC(=O)c2cnccn2)cc1 | n | n | u | n | n | n
Cc1ccc(CN2C(=O)CC(c3ccc(Cl)cc3)c3c(C)nn(-c4nc(C)cc(C)n4)c32)cc1 (stereo unspecified) | 21µM | u | u | n | x | n
Cc1nc2ccccc2n1CCc1nc2c3ccccc3nc(SCC(=O)Nc3cccc(C(F)(F)F)c3)n2n1 | u | u | u | n | u | n
SMILES | DT40 TDP1 no CPT | DT40 TDP1 CPT | ATXN2 expr inh | HepG2 tox | ATXN viability | TGFb SMAD3 inh
CCCCCCn1cnc2c(oc3nc4c(cc32)CCCC4)c1=O | n | 23.1µM | n | n | n | n
CC(C)c1ccc(S(=O)(=O)N2CCN(C(=O)C3=COCCO3)CC2)cc1 | u | u | n | n | n | n
Cc1ccc(S(=O)(=O)N2CCCCC2)cc1NC(=O)COC(=O)c1cccc(O)c1 | n | n | x | 11.2µM | n | n
COC(=O)C1=CO[C@@H](O[C@@H]2O[C@H](CO)[C@@H](O)[C@H](O)[C@H]2O)C2C1CC(O)O[C@H]2C (stereo partly specified) | n | n | n | n | n | n
CCCc1cc(-c2n[nH]c(=S)n2CC(C)C)cs1 | 21µM | u | n | n | n | n
O=c1c(CCc2ccccc2)nc2cncnc2n1Cc1ccccc1 | n | u | x | x | x | x
COc1ccc(CC(=O)OCC(=O)Nc2cccnc2Cl)cc1OC | n | n | n | n | n | n
COc1ccc(N2CCN(CC(O)COc3ccc(C(C)C)c(C)c3)CC2)cc1 (stereo unspecified) | u | u | n | n | u | u
COc1ccc(C(C(=O)NCC2CCCO2)N(Cc2cccs2)C(=O)c2snc(C(N)=O)c2N)cc1OC (stereo unspecified) | n | n | n | n | n | n
Cc1[nH]c(=O)c(C(=O)/C=C/c2ccccc2F)c2c1CCCC2 | 3.3µM | 4.6µM | 8.9µM | n | 28µM | u
COC(=O)[C@]12CCCCC=C1N(CCc1ccc(OC)c(OC)c1)C(=O)[C@H](CC(=O)NCc1ccc(OC)c(OC)c1)C2 | 16µM | 29µM | x | x | x | x
COc1ccc(C(N)c2csc(Nc3ccc(S(C)(=O)=O)cc3)n2)cc1 (stereo unspecified) | u | 23µM | n | n | n | n
CCC(=O)Nc1ccc(-c2csc(NNC(C)=O)n2)cc1 | n | n | n[11.3 µM] | n | n | n
Cc1ccccc1CN1CCN(S(=O)(=O)c2ccc(Cl)s2)CC1 | u | 23.1µM | n | n | n | u
Cc1cnc(-c2nc3ccccc3n2C(C(=O)NC(C)(C)C)c2ccncc2)cn1 (stereo unspecified) | n | n | x | x | x | x
CCNC(=S)N1CCN(c2nc(-c3cccc(OC)c3)cs2)CC1 | 15µM | 10µM | n | n | u | u
CNC(=O)Nc1ccc2nc(C)oc2c1 | n | n | x | n | n | n
Cc1cc(C)cc(NC(=O)C(Cc2ccccc2)NS(=O)(=O)c2ccc3c(c2)CCC(=O)N3)c1 (stereo unspecified) | u | u | n | n | n | n
Cc1ccc(S(=O)(=O)NCCC(=O)N2CCOCC2)cc1C | n | n | n | n | u | n
O=C(CSc1ncnc2scc(-c3ccc(F)cc3)c12)c1ccc2c(c1)OCCO2 | 18.4µM | 20.6µM | n | n | n | n
COCCn1nnnc1C(c1ccccc1)N1CCN(Cc2ccc3c(c2)OCO3)CC1 (stereo unspecified) | u | n | n | n | n | n
OC(c1nc2ccccc2[nH]1)C(O)c1nc2ccccc2[nH]1 (stereo unspecified) | n | n | n | n | n | n
Cc1cccc2c1N(CCCOc1ccc(C(C)(C)C)cc1)C(=O)C2=O | 18µM | u | u | n | u | u
Cc1ccc(NC(=O)CS(=O)Cc2nc(-c3ccc(C)cc3)oc2C)cc1 (stereo unspecified) | 21µM | u | n | n | n | n
CC1CCN(S(=O)(=O)c2ccc3c(ccn3CC(=O)NCc3ccccc3F)c2)CC1 | u | 21µM | n | n | u | u
